Test: HSE-luciferase reporter activators – cell-based (AID 1611)
Details: human cells, HSE-luciferase heat shock reporter; stronger effect = higher value

SMILES	fold change
Nc1ccc(S(=O)(=O)Nc2ccccn2)cc1	0.76
CCc1cccc2c3c([nH]c12)C(CC)(CC(=O)O)OCC3 (centres undefined)	1.02
C[C@@H]1O[C@@H](O[C@H]2[C@H](Oc3cc(O)c4c(c3)O[C@H](c3ccc(O)cc3)CC4=O)O[C@H](CO)[C@@H](O)[C@@H]2O)[C@H](O)[C@H](O)[C@H]1O	1.36
Nc1c(Br)cc(Br)cc1CNC1CCC(O)CC1 (centres undefined)	1.19
C#CCN(C)Cc1ccccc1	1.01
Cc1onc(-c2ccccc2)c1C(=O)NC1C(=O)N2[C@@H]1SC(C)(C)[C@@H]2C(=O)O (some centres undefined)	1.85
C[n+]1c2cc(N)ccc2cc2ccc(N)cc21	1.45
O=C(OCC(O)CO)c1ccccc1Nc1ccnc2cc(Cl)ccc12 (centres undefined)	0.5
COC(=O)C(N)CS (centres undefined)	0.85
CCN(CC)CC(=O)Nc1c(C)cccc1C	0.78
NC(N)=NC(=O)c1nc(Cl)c(N)nc1N	0.89
COc1ccc(CCN2CCC(Nc3nc4ccccc4n3Cc3ccc(F)cc3)CC2)cc1	1.64
CN[C@@H]1[C@H](O)[C@H](NC)[C@H]2O[C@@]3(O)C(=O)C[C@@H](C)O[C@H]3O[C@@H]2[C@H]1O	1.27
c1coc(CNc2ncnc3nc[nH]c23)c1	1.22
CN1CCN(C(c2ccccc2)c2ccc(Cl)cc2)CC1 (centres undefined)	1.12
Cc1cc(-c2ccccc2)nnc1NCCN1CCOCC1	0.98
NCC(O)CC(=O)O (centres undefined)	0.94
CC(CN1c2ccccc2Sc2ccccc21)N(C)C (centres undefined)	0.91
CCCCCCCCCCCCCCCC(=O)OC/C=C(C)/C=C/C=C(C)/C=C/C1=C(C)CCCC1(C)C	1.08
C#C[C@]1(OC(C)=O)CCC2C3CCC4=CC(=O)CC[C@@H]4C3CC[C@@]21C (some centres undefined)	0.92

SMILES	fold change
Cn1c(=O)c2c(ncn2CCO)n(C)c1=O	0.58
Nc1nc2c(ncn2COCCO)c(=O)[nH]1	1.01
O=C1C(CCS(=O)c2ccccc2)C(=O)N(c2ccccc2)N1c1ccccc1 (centres undefined)	0.91
O=C1c2c(O)cccc2Cc2cccc(O)c21	0.93
C1CNCCN1	1.04
C=C[C@H]1CN2CC[C@H]1C[C@@H]2[C@H](O)c1ccnc2ccc(OC)cc12	1.63
N=c1nc(N2CCCCC2)cc(N)n1O	0.77
CN1CCC(=C2c3ccccc3CC(=O)c3sccc32)CC1	1.41
Cc1ccc(C)c(OCCCC(C)(C)C(=O)O)c1	0.57
NNc1nncc2ccccc12	1.1
N[C@@H](CCC(=O)N[C@@H](CS)C(=O)NCC(=O)O)C(=O)O	1.11
Cc1nnc(SCC2=C(C(=O)O)N3C(=O)[C@@H](NC(=O)Cn4cnnn4)[C@H]3SC2)s1	0.8
CN(C)CCC(c1ccccc1)c1ccccn1 (centres undefined)	1.7
CCN(CC)CCOC(=O)c1ccc(N)cc1	0.94
COC(=O)C1=C(C)NC(C)=C(C(=O)OC)C1c1ccccc1[N+](=O)[O-]	1.12
CC(=C(CCOP(=O)(O)O)SC(=O)c1ccccc1)N(C=O)Cc1cnc(C)nc1N	0.96
CC(=O)OCC1=C(C(=O)O)N2C(=O)[C@@H](NC(=O)CSc3ccncc3)[C@H]2SC1	0.82
C=CCc1ccccc1OCC(O)CNC(C)C (centres undefined)	1.15
CN(C)C(=O)Oc1ccc[n+](C)c1	1.31

— PubChem BioAssay AID1611 (NINDS Approved Drug Screening Program, 2009)
